Assay results reported in PubChem BioAssay AID624040 (The Scripps Research Institute Molecular Screening Center, 2012).
Out of some 360,000 compounds screened, about 2,100 (0.58%) were called active. The sample as a whole holds a higher share of actives than the screen did. A number with no mark means an inactive call.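 Rule for the calls: active = inhibition above a per-plate cutoff, the mean of that plate's test compounds plus 3 SD (cut at about 27% in these data); inactive = the rest.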

Each compound was assayed against Muscarinic acetylcholine receptor M5 (Homo sapiens) (UniProt P08912) (assay: human M5 muscarinic receptor antagonists, primary screen, CHO cells, Fluo-8 calcium fluorescence (AID 624040;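 note: 0% = acetylcholine EC80 with DMSO and 100% = DMSO without agonist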)). Settings: CHO-hM5 cells, ACh EC80, at 3 µM, stronger effect = higher value.
Muscarinic acetylcholine receptor M5 (Homo sapiens), sequence (P08912 whole entry, looked up): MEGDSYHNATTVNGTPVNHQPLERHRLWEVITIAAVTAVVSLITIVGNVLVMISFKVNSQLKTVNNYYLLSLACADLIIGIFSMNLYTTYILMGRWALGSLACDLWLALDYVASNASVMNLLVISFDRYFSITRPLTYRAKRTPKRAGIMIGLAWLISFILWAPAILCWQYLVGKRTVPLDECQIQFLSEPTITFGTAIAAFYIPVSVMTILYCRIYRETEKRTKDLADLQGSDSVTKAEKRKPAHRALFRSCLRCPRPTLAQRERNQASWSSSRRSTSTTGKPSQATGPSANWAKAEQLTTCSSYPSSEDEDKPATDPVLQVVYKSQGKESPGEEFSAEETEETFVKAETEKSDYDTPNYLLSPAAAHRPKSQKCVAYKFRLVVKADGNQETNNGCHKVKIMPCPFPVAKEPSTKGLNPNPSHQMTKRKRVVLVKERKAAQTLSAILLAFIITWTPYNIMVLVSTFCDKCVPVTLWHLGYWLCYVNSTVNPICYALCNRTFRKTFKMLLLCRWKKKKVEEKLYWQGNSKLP

SMILES	inhibition
CC/C(=C\c1ccc(Cl)cc1)c1ccncc1	4.13%
COc1ccc(C(c2nnnn2C2CCCCC2)N2CCN(c3ccccc3F)CC2)cc1 (configuration not stated)	-15.7%
CCOC(=O)c1cccnc1NC(=O)c1ccncc1	4.86%
O=C(Nc1cccc(Cl)c1)Nc1ccccc1NS(=O)(=O)c1cccs1	30.1% (active)
COc1ccc(OCCNS(=O)(=O)Cc2ccccc2)cc1	4.63%
Cc1ccc(S(=O)(=O)N2CCC(C(=O)N3CCCCCCC3)CC2)cc1	1.57%
CCCC(C(=O)OCCN(CC)CC)(c1ccccc1)c1ccccc1	48.8% (active)
O=[N+]([O-])c1ccc(N2CCN(c3ccc(F)cc3)CC2)cn1	8.5%
COc1cc(OC)cc(C(=O)NC(=S)N2CCN(c3ccc(C(F)(F)F)cc3[N+](=O)[O-])CC2)c1	18.9%
CN(C)C(=O)c1ccc(NC(=O)c2ccccc2-c2ccccc2)cc1	12.5%
COc1ccc(NC(=O)COC(=O)c2ccc(NS(=O)(=O)/C=C/c3ccccc3)cc2)cc1	14.2%
N#Cc1c(-c2ccccc2)c(-c2ccccc2)n[nH]c1=O	31.9% (active)
CCc1ccccc1NC(=O)NCCN1CCCCC1	-5.44%
COc1ccccc1NC(=O)N(O)C1(C#N)CCCCC1	4.25%
CCCN(Cc1cc2cccc(C)c2[nH]c1=O)S(C)(=O)=O	-2.81%
CCCc1cc(=O)[nH]c2nnc(SCC(=O)Nc3nnc(SCC)s3)n12	6.93%
O=C(Oc1ccc(-c2nnco2)cc1)c1ccc(F)c(S(=O)(=O)N2CCOCC2)c1	27.2% (active)
C[C@H](NS(=O)(=O)c1ccc(Cl)cc1)C(=O)OCC(=O)N1CCOCC1	14.1%
COc1cccc(CNC(=O)CCC2CCCN(C(=O)c3ccc(F)c(Cl)c3)C2)c1 (configuration not stated)	-0.63%

SMILES	inhibition
Cc1ccc(NC(=O)c2cc([N+](=O)[O-])ccc2Cl)c(O)c1	1.06%
O=C(COc1ccccc1)Nc1cc2c3c(c1)CC(=O)N3CCC2	-0.99%
CSc1ncc(C(=O)Nc2ccc(C)cc2C)c(C)n1	0.26%
Cc1cccc(-n2c(Cc3cc(=O)[nH]c(=O)[nH]3)nnc2SC(C)C)c1	-3.22%
Cc1cc(-c2ccc(C)c(S(=O)(=O)NCCCN(Cc3ccccc3)C(C)C)c2)on1	-8.38%
CCS(=O)(=O)N1CCC(N2CCN(c3ccccc3)CC2)CC1	8.56%
COc1cc(CNc2ncnc3c2ncn3[C@H]2CN(Cc3cccs3)C[C@@H](CO)O2)cc(OC)c1OC	10.9%
Cc1cccc(C(=O)NCC(=O)OCC(=O)N(C)CC(=O)Nc2ccccc2Cl)c1	9.75%
CN(Cc1ccc(CNC[C@H]2O[C@@H](n3cnc4c(N)ncnc43)[C@H](O)[C@@H]2O)o1)S(C)(=O)=O	-3.06%
COC(=O)c1ccc(NC(=O)c2ccccc2NS(=O)(=O)c2ccccc2)cc1	31.6% (active)
COc1ccc(CCNC(=O)CCc2ccccc2O)cc1OC	-1.37%
Cc1nc(C)c(C(=O)N(c2ccc(C)c(C)c2)C(C(=O)NCc2ccco2)c2ccccc2)s1 (configuration not stated)	2.62%
NC1=NC[C@@H](Cc2ccc(O)cc2)N1CC1CCCCC1	9.28%
Cc1nc2ccccc2cc1OCc1ccc(F)cc1	47.8% (active)
C=CCN(c1ccccc1C(=O)NCC(=O)OCC)S(=O)(=O)c1ccc(C)cc1	3.91%
CCN1C(=O)CS/C1=N\c1nccs1	-0.1%
CC(=O)NC(CC(=O)Nc1nccs1)c1ccccc1 (configuration not stated)	-3.08%
CCN(C(=O)CSc1nnnn1-c1ccc(OC)cc1)C1CCS(=O)(=O)C1 (configuration not stated)	12.8%
Cc1c(-c2ccccc2)nc(N)c(C#N)c1-c1cccs1	8.1%

SMILES	inhibition
O=C(c1cncc(Br)c1)N1CCN(c2ccc([N+](=O)[O-])cc2)CC1	15.7%
O=C(c1cc(C(=O)N2CCN(c3ccc(F)cc3)CC2)cc([N+](=O)[O-])c1)N1CCN(c2ccc(F)cc2)CC1	29.5% (active)
CCOc1cc(C(C(=O)NCC2CCCO2)N(C(=O)Cn2nnc3ccccc32)c2cccc(OC)c2)ccc1O (configuration not stated)	31.8% (active)
CCC(C(=O)OCCN(CC)CC)c1ccccc1 (configuration not stated)	67.6% (active)
CC1=C(C(=O)N2CCOCC2)CC(CC(=O)NCc2ccco2)C(=O)N1Cc1ccc(F)cc1 (configuration not stated)	-4.73%
c1cc(-n2cnnn2)ccc1NC1=NCCC1	-8.17%
Cc1ccc(-c2c[n+](CC(=O)Nc3ccccc3)c3n2CCC3)cc1	2.52%
CC1=C(C(N)=O)C(c2sccc2C)n2nnnc2N1 (configuration not stated)	-6.06%
O=C(NCc1cccnc1)c1nc(-c2cccs2)no1	5.2%
COc1ccccc1CNC(=O)COn1nnc2ccc(S(=O)(=O)N3CCOCC3)cc21	4.42%
CN(C)C(CNC(=O)c1cccc(S(=O)(=O)Nc2ccc(Br)cc2)c1)c1ccco1 (configuration not stated)	4.75%
N#CCc1ccc(NC(=O)c2ccccc2C(=O)Nc2ccc(CC#N)cc2)cc1	2.31%
CCCC[C@@H]1CN=C(N)N1CCc1cc(C(F)(F)F)cc(C(F)(F)F)c1	32.4% (active)
O=C1C2C3C=CC(C3)C2C(=O)N1c1ccc(-c2nc3ccccc3c(=O)o2)cc1 (configuration not stated)	-6.13%
COc1cc(C(=O)NCc2ccc(-n3cccc3)cc2)cc(OC)c1OC	21.1%
COC(CCN(C)C)(c1ccccc1)c1ccccc1	11.5%
Cc1ccccc1NS(=O)(=O)CCCCC(Cl)(Cl)Cl	3.5%
Cc1cc(C(=O)N2CCN(c3ccccn3)CC2)c(C)o1	-9.14%
CCOC(=O)c1ccc(N=C2SC(C(=O)NC)CC(=O)N2CCc2ccccc2)cc1 (configuration not stated)	3.02%
